We go through 35 compounds from PubChem BioAssay AID1569 (National Center for Advancing Translational Sciences (NCATS), 2009).

Records with an inconclusive call do not appear. Active and inactive are the calls of the source. Calls follow the shape of the dose curve; as a rule, active = well fitted inhibition curve with a large enough effect; inconclusive = small, poorly fitted or top-dose-only effect, or effect the other way, or another doubt; inactive = no such curve, though single readings can be large or run the other way.
Potency is read from the fitted curve at half-maximal effect.

The experiment can be described thus: Confirmation Concentration-Response Assay for lipid storage modulators. Also: nearly all actives have a fitted effect of over 80% in size. The conditions noted are these: Drosophila S3 cells, lipid droplet BODIPY/CellTracker ratio, 18-24 h; series mostly up to 46.1 µM. In a few lines:
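Cells at 5,000/well received compound as a titration plus oleic acid (added as 400 uM solution) and were incubated 18–24 h at 24 °C. BODIPY 493/503 lipid signal and CellTracker Red cell count were read by 488-nm laser-scanning cytometry. Activity was normalised to 20 uM Triacsin C.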
On to `COc1ccc(Cl)cc1NC(=O)CN(C)C(=O)CCCc1c[nH]c2ccccc12`, for which the Potency was 22300 nM (active).

Take `CCOc1ccc(CCNC(=O)COC(=O)COc2ccc(Br)cc2)cc1OCC`: the Potency result is “inactive”.

Turning to `CCCCCCCCCCCCCCCCn1cc[n+](C)c1`, the Potency was 3150 nM (active).

As for `COc1ccc(CCCc2nnc(SCC(=O)Nc3nc(C)cs3)n2C)cc1C`, the Potency was 1410 nM (active).

Turning to `N#Cc1ccsc1NC(=O)CN1CCN(S(=O)(=O)c2ccccc2C(F)(F)F)CC1`, the Potency was 1250 nM (active).

With `O=C(Nc1ccc(N2CCOCC2)cc1N1CCOCC1)c1ccc(Br)cc1`, the Potency entry is “inactive”.

Turning to `CN(CC1CCCO1)S(=O)(=O)c1ccc(C(=O)Nc2ccc(F)cc2)cc1` (stereo not given), the Potency entry is “inactive”.

Consider `COc1ccc(/C=C(\NC(=O)c2cccs2)C(=O)Nc2ccccc2C)cc1OC`, for which the Potency was 177 nM (active).

Turning to `COc1ccc(CCNC(=O)CCCOc2cccc(C)c2C)cc1OC`, the Potency result is “inactive”.

As to `COc1ccc(CCNC(=O)c2ccc(N(C)S(=O)(=O)c3ccc(C)cc3)cc2)cc1OC`, the Potency was 14100 nM (active).

As for `O=C(CCC1CCCN(C(=O)c2ccc3c(c2)OCCO3)C1)NCc1ccccc1F` (stereo not given), the Potency is 2230 nM (active).

For `CC1CCN(C(=O)C2(NC(=O)Nc3cccc(F)c3)CCCCC2)CC1`, the Potency was 7910 nM (active).

Consider `CCn1c(COc2ccc(Cl)cc2)nnc1SCC(=O)Nc1ccc2c(c1)OCCO2`, for which the Potency is 11200 nM (active).

With `CC(C)OC(=O)c1cc2c(ccn2C)n1CC(=O)N(Cc1ccccc1)c1ccccc1`, the Potency is 1770 nM (active).

Take `COc1ccccc1NC(=O)NC1(C(=O)N2CCC(C)CC2)CCCCC1`: the Potency entry is “inactive”.

With `COc1ccc(/C=C/C(=O)NCCc2ccc(OC)c(OC)c2)cc1`, the Potency was 5600 nM (active).

For the compound `CC1CCCN(C2=C(NS(=O)(=O)c3ccc(Br)cc3)C(=O)c3ccccc3C2=O)C1` (stereo not given), the Potency was 2500 nM (active).

In the case of `Cc1ccc(NC(=O)CNC(=O)CC23CC4CC(CC(C4)C2)C3)c(O)c1`, the Potency was 2230 nM (active).

As to `COc1ccc(CCNC(=O)CSc2nc3[nH]ncc3c(=O)n2-c2ccc(Cl)cc2Cl)cc1OC`, the Potency entry was “inactive”.

Consider `O=S(=O)(c1ccccc1C(F)(F)F)N1CCC(n2cnc3ccccc32)CC1`, for which the Potency was 996 nM (active).

`O=C(CC(O)(C(F)(F)F)C(F)(F)F)Nc1ccc(Cl)c(Cl)c1`: the Potency was 9960 nM (active).

Take `CCC(C)(C)NC(=O)C(c1ccc(OC)cc1)N(CCOC)C(=O)CCC(=O)Nc1nccs1` (stereo not given): the Potency is 19900 nM (active).

As for `CCOC(=O)C1CCN(C(=O)C2(NC(=O)Nc3ccc(F)cc3F)CCCCC2)CC1`, the Potency is 1770 nM (active).

Turning to `CCOC(=O)C1CCN(C(=O)C2(NC(=O)NC3CCCCC3)CCCCC2)CC1`, the Potency is 1410 nM (active).

For the compound `Cc1ccc(C(C(=O)NC2CCCCC2)N(Cc2ccco2)C(=O)Cc2c[nH]c3ccccc23)o1` (stereo not given), the Potency was 4450 nM (active).

`COc1ccc2c(c1)O[C@@H](c1cccc(C(F)(F)F)c1)[C@H](OC(=O)NCCc1ccc(OC)c(OC)c1)C2=O`: the Potency is 4990 nM (active).

For the compound `Cc1ccc(C)c(S(=O)(=O)N2CCN(CC(=O)Nc3sccc3C#N)CC2)c1`, the Potency was 9960 nM (active).

`CCOc1ccc(CCNC(=O)COC(=O)/C=C/c2ccccc2)cc1OCC`: the Potency was 3530 nM (active).

For `Cn1nc(CC(=O)Nc2ccc(N3CCN(C(=O)OC(C)(C)C)CC3)cc2)c2ccccc2c1=O`, the Potency is 1770 nM (active).

As for `C[C@@H]1NS(=O)(=O)[C@H]2C[C@@H]3C=C[C@]2(O3)[C@H]1OC(=O)c1ccccc1Br`, the Potency result is “inactive”.

Regarding `c1ccc(-c2csc3ncnc(NCC4COc5ccccc5O4)c23)cc1` (stereo not given), the Potency was 1990 nM (active).

With `O=C(NCc1ccccc1)NC1(C(=O)N2CCCC2)CCCCC1`, the Potency result was “inactive”.

With `COc1ccc(CCn2ccc(O)c(Cc3c(F)cccc3Cl)c2=O)cc1OC`, the Potency was 434 nM (active).

On to `CN(Cc1cccc(F)c1)C(=O)c1ccc2c(=O)n3c(nc2c1)CCC3`, for which the Potency result was “inactive”.

For `CCOc1ccc(CCNC(=O)COC(=O)c2cccs2)cc1OCC`, the Potency was 3150 nM (active).
